Bioassay records deposited in PubChem by National Center for Advancing Translational Sciences (NCATS).
Hits are enriched below; roughly 7.3% of the tested compounds scored in any of these assays.
IP6K1 inhibitor: IP6K1 kinase inhibition; actives 0.81% (n = 140,000); AID 1645851; activity change, % (series mostly up to about 58 µM); IP6K1 kinase, ADP-Glo luminescence, 2 h; hits give low values; in the data active = activity change below about -25%; note: % is set by controls: 0 for no effect and ±100 for the full control effect
Target sequence (Q92551 whole entry, looked up): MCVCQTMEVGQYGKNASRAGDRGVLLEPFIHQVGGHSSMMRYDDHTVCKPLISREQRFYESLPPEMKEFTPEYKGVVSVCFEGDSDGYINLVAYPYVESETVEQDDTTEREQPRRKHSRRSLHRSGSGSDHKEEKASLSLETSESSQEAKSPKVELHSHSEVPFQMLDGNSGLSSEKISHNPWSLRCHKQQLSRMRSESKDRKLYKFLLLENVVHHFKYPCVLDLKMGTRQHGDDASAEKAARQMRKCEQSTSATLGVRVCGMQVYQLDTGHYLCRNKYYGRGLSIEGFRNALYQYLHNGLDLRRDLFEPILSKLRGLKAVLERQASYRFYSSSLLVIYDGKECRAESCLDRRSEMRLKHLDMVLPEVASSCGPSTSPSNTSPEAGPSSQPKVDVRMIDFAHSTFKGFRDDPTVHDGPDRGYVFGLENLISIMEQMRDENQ
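ADP-Glo luminescence measures ADP made by human IP6K1 during a 2 h RT reaction with ATP/IP6 (mix at 1.3 mM/130 uM); top library doses 57.5 and 19.1 uM final.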
FLuc inh-1: inhibitors of firefly (Photinus pyralis) luciferase; Potency, µM (series often up to 115 µM), actives largely listed as inhibitors; P08659; purified P. pyralis luciferase, luminescence, biochemical; actives 2.5% (n = 76,000); note: potency is the fitted concentration of half-maximal effect; % is set by controls: 0 for no effect and ±100 for the full control effect; nearly all actives have a fitted effect of over 65% in size
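Inhibitors were tested against purified firefly luciferase in a biochemical, low-substrate format (both substrates at 10uM) and luminescence measured with a CCD imager.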
HEK cytotox: HEK 293 cell cytotoxicity | HEK 293 viability, ATP luminescence (CellTiter-Glo), 48-72 h | Potency, µM (doses to about 115 µM), inactives show at the highest dose activity change, negative = cytotoxicity, actives largely listed as inhibitors | actives 6.6% (n = 94,000); note: potency is the fitted concentration of half-maximal effect; % is set by controls: 0 for no effect and ±100 for the full control effect; nearly all actives have a fitted effect of over 60% in size
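250 HEK 293 cells/well; compound by pintool; incubated 48 or 72 hr at 37 degree Celsius; CellTiter-Glo added, 10 min RT, luminescence imaged.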
HEK293 viab: reduces viability of HEK-293 SNCA reporter cells; HEK-293-SNCA-luc viability, GF-AFC fluorescence, 24 h; Potency, µM (doses to about 57.1 µM), for inactives: at the top dose activity change, negative = cytotoxicity, usual class: cytotoxic; actives 0.12% (n = 150,000); AID 1671193;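 note: potency is the fitted concentration of half-maximal effect; 0% = DMSO-treated cells and -100% = medium-only wells without cells; nearly all actives have a fitted effect of over 30% in size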
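Cytotoxicity counterscreen: after 24 h compound treatment of genome-edited SNCA-luciferase HEK-293 cells, live-cell protease substrate GF-AFC read by fluorescence after 30 min; activity scaled between DMSO (0%) and medium-only (-100%), curves Hill-fitted.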
3T3 cytotox: kills NIH 3T3 cells | actives 4.3% (n = 94,000) | Potency, µM (top dose mostly 96.7 µM), for the others: at the top dose activity change, negative = cytotoxicity, usual class: inhibitors | AID 1345082 | NIH 3T3 viability, CellTiter-Glo ATP luminescence, 48-72 h; note: potency is the fitted concentration of half-maximal effect; % is set by controls: 0 for no effect and ±100 for the full control effect; nearly all actives have a fitted effect of over 55% in size
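Cells were seeded at 400 per well, treated with pin-transferred compound, and kept 48 or 72 hr at 37 °C before CellTiter-Glo addition and luminescence imaging of cellular ATP.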
SNCA expr inhib: reduces expression of the alpha-synuclein gene; HEK-293 SNCA-luciferase knock-in, luminescence, 24 h; Potency, µM (highest dose often 57.2 µM), for inactives: at the top dose activity change, negative = inhibition, actives largely listed as inhibitors; actives 0.17% (n = 140,000);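 note: potency is the fitted concentration of half-maximal effect; plate controls were DMSO cells for no effect and cell-free wells for full effect; nearly all actives have a fitted effect of over 45% in size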
FLuc SDR no ATP: binders stabilizing firefly luciferase, without ATP; shares compounds with FLuc inh-1; Purified FLuc-C-HiBiT, Nano-Glo HiBiT luminescence, no ATP; actives 7.8% (n = 1,300); Potency, µM (series often up to 32.7 µM), for the others: at the top dose activation (signal gain), actives largely listed as activators; note: potency is the fitted concentration of half-maximal effect; nearly all actives have a fitted effect of over 55% in size
FLuc SDR ATP: stabilizes firefly luciferase with ATP present; shares compounds with FLuc inh-1; purified FLuc-C-HiBiT + ATP, HiBiT complementation luminescence; Potency, µM (titrated, usually from 32.7 µM), without a hit: at the highest dose activation (gain of signal), actives largely listed as activators; actives 8.7% (n = 1,300);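 note: signal reports ligand binding via conformational change of the enzyme rather than luciferase catalysis; potency is the fitted concentration of half-maximal effect; % of control where 0% means no effect; nearly all actives have a fitted effect of over 55% in size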
FLuc inh-2: blocks firefly luciferase enzymatic activity; shares compounds with FLuc inh-1; actives 42% (n = 1,300); Potency, µM (top dose mostly 32.7 µM), for inactives: top-dose activity change, negative = inhibition, hits mostly inhibitors; purified FLuc-C-HiBiT enzyme, luciferin luminescence; note: potency is the fitted concentration of half-maximal effect; % is set by controls: 0 for no effect and ±100 for the full control effect; nearly all actives have a fitted effect of over 70% in size
The depositor's hits bear a star; i = inactive; ? = inconclusive; / = not tested or not shown; [ ] = dose if it differs, or a comment. Unless noted, calls come from the whole dose curve; as a rule, active = well fitted curve in the direction sought with a large enough effect; inconclusive = small, poorly fitted or top-dose-only effect, or another doubt; inactive = no such curve, though single readings can be large; an effect the other way counts as inactive or inconclusive.

SMILES	IP6K1 inhibitor	FLuc inh-1	HEK cytotox	HEK293 viab	3T3 cytotox	SNCA expr inhib	FLuc SDR no ATP	FLuc SDR ATP	FLuc inh-2
CCc1ccc(CNC(=O)C2CCCN(c3nn4cc(-c5ccc(F)cc5)nc4s3)C2)cc1 (centres undefined)	21	/	/	-15%	/	?	12%	15%	-20%
CN1CCC2(C1)CN(Cc1ccccc1)c1ccc(C(=O)NC3COC3)cc12 (centres undefined)	11	i	?	4%[87.6 µM]	-7%[138 µM]	-4%[87.6 µM]	/	/	/
O=C(O)C1CC2(CCN(C(=O)NCc3ccccc3F)CC2)CN1 (centres undefined)	-12	i	i	-5%	i	27%	/	/	/
CN1CC(c2nc(C3CCOCC3)nn2CC(=O)O)CC1=O (centres undefined)	-4	i	-5%	-4%	i	-26%	/	/	/
O=C(O)c1ccnc(-c2ccnc(NCCN3CCCCC3=O)n2)c1	44	1.4µM*	i	4%	-4%	-22%	20%	11µM*	?
Fc1ccc(-c2cc3c(cn2)CN(Cc2ccncc2)CCN3)cc1Cl	0	1.8µM*	56µM*	-15%[87.6 µM]	?	?	25%[49.3 µM]	18%[49.3 µM]	18µM*
Cc1ccc(C(=O)NC[C@@H]2CC[C@H]3C[C@@H]2C3(C)C)cc1	-3	i	?	-6%[87.6 µM]	?	-5%[87.6 µM]	/	/	/
O=C(NCc1ccc(Cl)cc1)c1cc2n(n1)CC(c1ccc3c(c1)OCO3)OC2 (centres undefined)	-2	i	?	?	?	?	/	/	/
CN(CCO)c1ccc(-c2nc(CCCc3ccccc3)no2)cn1	-4	6.3µM*	?	-6%	-29%	106%	15%	14%	?
CC(C)n1cnnc1CN(C)c1nc(N)nc2nc[nH]c12	-7	i	-7%	1%	1%	12%	15%	8%	-3%
COc1ccc(C(=O)N2CCN(c3nccc(Nc4ccccc4Cl)n3)CC2)cc1	17	/	?	-8%	?	-7%	/	/	/
CN1C(=O)CC[C@]2(C(=O)NCc3cccc(C(F)(F)F)c3)CCCC[C@@H]12	-5	i	5%	-9%	-13%	2%	/	/	/
COc1ccc(-c2nc3ccccc3o2)cc1NC(=O)c1cccnc1	-13	/	/	-10%	/	40%	18%	11%	?
CC(C)NC(=O)N[C@H]1C[C@H]2C(=O)NC[C@@H](CCC(=O)NC3CC3)N2C1	4	i	-13%[172 µM]	9%[87.6 µM]	-15%[138 µM]	19%[87.6 µM]	/	/	/
CCOc1ccc(CNC(=O)C2CCCN(c3nn4cc(-c5ccc(F)cc5)nc4s3)C2)cc1 (centres undefined)	1	/	/	5%	/	81%	/	/	/
COCCN1CCC2(C1)CN(C)c1ccc(C(=O)Nc3ccccc3)cc12 (centres undefined)	-5	0.63µM*	79µM*	-2%[87.6 µM]	?	10µM*	4µM*	?	1.1µM*
CCc1ccc(S(=O)(=O)N2CCC(n3cnnc3C)CC2)cc1	1	i	6%	-2%	-8%	-8%	/	/	/
COCCCNC(=O)c1ccc2nnc(-c3ccoc3)n2c1	7	/	i	4%[87.6 µM]	-12%[138 µM]	-8%[87.6 µM]	/	/	/
NC(=O)[C@@H]1CN(Cc2ccccn2)C[C@H]1COc1ccccc1	21	i	-16%	-18%	?	4%	/	/	/
CC(=O)N1CCNc2cc(-c3ccccc3F)ncc2C1	/	/	/	/	/	/	15%[65.7 µM]	12%[65.7 µM]	?
CN(C)c1nc2c(c(=O)[nH]1)CCN(Cc1ccc(C(F)(F)F)cc1)CC2	5	i	-14%	-2%	-3%	-3%	/	/	/
c1c(-c2nc(C3CCOC3)no2)sc2c1CCCC2 (centres undefined)	-6	0.63µM*	?	3%	?	-29%	21%	?	5.6µM*
O=C(c1cc2ccccc2[nH]1)N1CCCC2(C1)NC(=O)N(Cc1ccccc1)C2=O (centres undefined)	3	i	?	6%	-28%	55%	/	/	/
COc1cc(SC)ccc1C(=O)N[C@H]1CCN2C(=O)N(c3ccc(Cl)cc3)C(=O)[C@@H]2C1	7	i	-31%	6%	-34%	-18%	/	/	/
CCN1CCN(C(=O)C2CCc3nnc(C4CCN([S+](C)(=O)[O-])CC4)n32)CC1 (centres undefined)	13	/	-16%	-1%[12.5 µM]	-17%	8%	/	/	/
SMILES	IP6K1 inhibitor	FLuc inh-1	HEK cytotox	HEK293 viab	3T3 cytotox	SNCA expr inhib	FLuc SDR no ATP	FLuc SDR ATP	FLuc inh-2
COc1ccc(-c2nc3cc(F)ccc3s2)cc1OC	/	/	/	/	/	/	20%[3.62 µM]	14%[3.62 µM]	?
CC(=O)N[C@H]1C[C@@H](c2cc(C)c(C)cc2C)O[C@@H](C(C)(C)C)C1	26	i	?	-3%	?	-9%	/	/	/
CC(C)c1ccc(CN2CCCC3(CCN(S(C)(=O)=O)C3)C2=O)cc1 (centres undefined)	15	i	?	-3%	-21%	-11%	/	/	/
COCCN1CCC2(C1)CN(C)c1ccc(C(=O)Nc3ccc(F)cc3)cc12 (centres undefined)	10	2.8µM*	79µM*	-7%[87.6 µM]	?	-2%[87.6 µM]	?	?	7.2µM*
Cc1cccc(C(=O)Nc2nc3c(s2)CCCC3)c1	-24	/	/	-5%	/	-76%	?	?	2.5µM*
COc1ccccc1NC(=O)N1C[C@@H]2C[C@H](C1)c1c(-c3ccc(NC(C)=O)cc3)ccc(=O)n1C2	7	i	-3%	5%	-12%	11%	/	/	/
Cc1nn(-c2ccccn2)c(C)c1[C@@H]1C=C[C@@H](NC(=O)c2cccs2)C1	7	?	?	-11%[87.6 µM]	?	-10%[87.6 µM]	/	/	/
CC1COC(Nc2ccc3ncnc(Nc4ccc(OCc5nccs5)c(Cl)c4)c3c2)=N1 (centres undefined)	20	/	/	?	/	/	/	/	/
COc1ccc(-c2nc3ccccc3s2)cc1NC(=O)c1cccc(F)c1	-10	/	/	5%	/	76%	9%	8%	-12%
CC(C)c1nc2c(c(-c3ccc(O)cc3)n1)CCN(Cc1ccccn1)CC2	5	i	1%	-1%	-21%	4%	8%	8%	-6%
CC(=O)c1ccc(NC(=O)O[C@@H]2CO[C@H]3[C@@H]2OC[C@@H]3n2nnnc2-c2ccccc2)cc1	-6	i	i	7%	0%	4%	/	/	/
CCN1CCN(c2ccc(-c3cccc(N)c3)nn2)CC1	-17	14µM*	?	1%	?	?	23%	?	9.9µM*
Cc1cc(-c2cc3c(cn2)CN(Cc2cccs2)CCN3)ccn1	-20	6.3µM*	89µM*	-12%[87.6 µM]	?	18%[87.6 µM]	32%[49.3 µM]	?	11µM*
Cc1ccc(-c2cc3c(=O)n(CCNC(=O)c4cccc(Cl)c4)ccn3n2)c(C)c1	0	1.6µM*	?	-13%	?	52%	28%	?	3.9µM*
CCCS(=O)(=O)N1CC[C@H](c2nc(C)no2)[C@H](NC(=O)C2CC2)C1	21	i	-19%	3%	-14%	8%	/	/	/
